The record followed here is PubChem BioAssay (Tox21).

The structures appear in SMILES notation. Values without a mark were called inactive. Inconclusive results are not listed. The source made the active and inactive calls. Unless noted, calls come from the whole dose curve; as a rule, active = well fitted curve in the direction sought with a large enough effect in the repeat runs; inconclusive = weak or mixed curves; inactive = no such curve, though single readings can be large; an effect the other way counts as inactive or inconclusive.

Test [1] is described as follows: qHTS assay to identify small molecule antagonists of the sonic hedgehog signaling (Shh) pathway (AID 1259369; calls by dose curve; note: nearly all actives have a fitted effect of over 45% in size). An outline of the steps: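 Read-out is luminescence from a firefly luciferase gene controlled by the Gli1 response element, in 3T3Gli1-Luc cells pre-incubated 4hr then exposed to compounds and conditioned medium for 24hr.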
A short description of test [2]: qHTS assay to identify small molecule agonists of the androgen receptor (AR) signaling pathway in the presence of an antagonist - cell viability counter screen (AID 1259379). Note: nearly all actives have a fitted effect of over 25% in size. Note: potency is the fitted concentration of half-maximal effect. The gist of the method:
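Each compound was tested at 15 concentrations on MDA-kb2 cells in the presence of 3.0uM nilutamide. Viability was measured by CellTiter-Fluor fluorescence after a 16 hr incubation at 37C in a CO2-free atmosphere.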

Test [3] in a line: qHTS assay to identify small molecule agonists of the estrogen receptor beta (ER-beta) signaling pathway - cell viability counter screen (AID 1259380). Note: nearly all actives have a fitted effect of over 30% in size. The gist of the method:
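Compounds dissolved in DMSO were pin-transferred onto ER-beta-UAS-bla HEK293T cells that had settled 6 hr, and exposure ran 16 hr at 37C. Following the reporter read, CellTiter-Glo luminescence after 30 min at room temperature indicated cytotoxicity.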

Test [4] is described as follows: qHTS assay to identify small molecule agonists or antagonists of the thyroid stimulating hormone receptor (TSHR) signaling pathway - wild type cell line counter screen (AID 1259384; calls by dose curve). The gist of the method:
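Counter screen in untransfected Hek293: compounds (15-point titration, triplicate) plus phosphodiesterase inhibitor Ro20-1724 added after 18 h plating; 30 min RT. Intracellular cAMP via competitive d2/cryptate immunoassay, 1 h incubation.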

The target of test [5] is Thyrotropin receptor (Homo sapiens) (UniProt P16473). Put plainly: qHTS assay to identify small molecule antagonists of the thyroid stimulating hormone receptor (TSHR) signaling pathway (AID 1259385; calls by dose curve; note: nearly all actives have a fitted effect of over 20% in size). An outline of the steps: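 Antagonist mode: compound-treated TSHR-expressing HEK293 cells were stimulated with 1.5 ng/mL TSH (final) in presence of Ro20-1724 for 30 min at RT. HTRF cAMP detection after 1 h; each compound tested at 15 concentrations, triplicate.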

Test [6] can be described thus: qHTS assay to identify small molecule agonists of the estrogen receptor alpha (ER-alpha) signaling pathway in the presence of an antagonist - cell viability counter screen (AID 1259386).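 Note: cells exposed to compounds for 22 h at 37 °C before the viability read; nearly all actives have a fitted effect of over 30% in size.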 Note: potency is the fitted concentration of half-maximal effect. An outline of the steps:
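Using estrogen-depleted VM7Luc4E2 cells, the 15-concentration compound series was applied together with 10.0nM ICI-182,780 and incubated 22hr at 37C/5% CO2. Cell viability was then scored by CellTiter-Fluor.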

Test [7] deals with Progesterone receptor (Homo sapiens) (UniProt P06401). The test can be described thus: qHTS assay to identify small molecule agonists of the progesterone receptor (PR) signaling pathway (AID 1346784; calls by dose curve; note: nearly all actives have a fitted effect of over 30% in size). An outline of the steps: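 Beta-lactamase reporter read-out: after 16 hr compound treatment at 37C and a further 2 hr at room temperature with LiveBLAzer B/G FRET substrate, fluorescence was measured in PR-UAS-bla HEK 293T cells grown in 2% charcoal-stripped serum.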

The target is the same in test [8]. The test can be described thus: qHTS assay to identify small molecule antagonists of the progesterone receptor (PR) signaling pathway (AID 1346795; active = well fitted inhibition curve with a large enough effect in the signal ratio in the repeat runs, not every such curve was filed as active; the % refers to the signal ratio). An outline of the steps: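 Read-out is fluorescence from the LiveBLAzer B/G FRET substrate, cleaved by a UAS-controlled beta-lactamase in PR-UAS-bla HEK293T cells after 16 hr exposure to compound plus 1 nM promegestone (final), followed by 2 hr at room temperature.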

The nature of test [9]: qHTS assay to identify small molecule antagonists of the progesterone receptor (PR) signaling pathway - cell viability counter screen (AID 1346798).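 Note: HEK293T PR-UAS-bla cells stimulated with the agonist R5020; series mostly up to about 92 µM; nearly all actives have a fitted effect of over 50% in size.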 An outline of the steps:
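HEK293T PR-UAS-bla, 2% charcoal-stripped FBS; 4 hr pre-plate; cpd + R5020, 16 h 37C; LiveBLAzer read first; then CellTiter-Glo 30 min RT, luminescence.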

Test [10] can be described thus: qHTS assay to identify small molecule agonists of the progesterone receptor (PR) signaling pathway - cell viability counter screen (AID 1346799; calls by dose curve; note: nearly all actives have a fitted effect of over 45% in size). An outline of the steps: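 Luminescence from CellTiter-Glo, added after the beta-lactamase FRET read in the same wells, gave cytotoxicity in PR-UAS-bla HEK293T cells treated with compounds for 16 hr at 37C.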
Test [11] in a line: qHTS assay to identify small molecule antagonists of the TGF-beta/Smad signaling pathway - cell viability counter screen (AID 1346824). Note: nearly all actives have a fitted effect of over 50% in size. The gist of the method: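 Cytotoxicity counter-screen run in the same wells as the beta-lactamase Smad reporter read: CellTiter-Glo luminescence after 30 min at room temperature. HEK 293T SBE-bla cells had 5 hr compound exposure at 37 C with TGF-beta1 (0.25 ng/mL stock).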

A short description of test [12]: qHTS assay to identify small molecule agonists of the TGF-beta/Smad signaling pathway - cell viability counter screen (AID 1346829). Note: top concentration of the series differs between compounds; nearly all actives have a fitted effect of over 45% in size. The gist of the method: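 Luminescence from CellTiter-Glo, read after a 30 min room-temperature incubation, gives cell viability of SBE-bla HEK 293T cells treated 5 hr with compounds at 37 C.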
Test [13] can be described thus: qHTS assay to identify small molecule agonists of the TGF-beta/Smad signaling pathway (AID 1346859; active = well fitted activation curve with a large enough effect in the signal ratio in the repeat runs, not every such curve was filed as active; the % refers to the signal ratio; note: series mostly up to about 77 µM). An outline of the steps: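 SBE-bla HEK 293T, 4,000 cells/well, plated o/n; cpd in DMSO, 5 hr, 37 C/5% CO2; B/G FRET substrate 2 hr RT; ex 405, em 460/530 nm.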
Test [14] addresses Thyrotropin-releasing hormone receptor (Homo sapiens) (UniProt P34981). Put plainly: qHTS assay to identify small molecule agonists of the thyrotropin-releasing hormone receptor (TRHR) signaling pathway (AID 1346891; calls by dose curve; note: series mostly up to about 58 µM). An outline of the steps: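 Intracellular calcium rise, read as fluorescence every second for 3 min, served as the agonist signal in dye-loaded HEK293 cells expressing TRHR; each compound ran at 15 concentrations in triplicate.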

The nature of test [15]: qHTS assay to identify small molecule antagonists of the estrogen receptor beta (ER-beta) signaling pathway - cell viability counter screen (AID 1259382).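 Note: HEK293T cells carrying ER-beta-UAS-bla reporter stimulated with estradiol; series mostly up to about 92 µM; nearly all actives have a fitted effect of over 55% in size.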 The gist of the method: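 CellTiter-Glo ATP luminescence measured after the LiveBLAzer read in the same wells; ER-beta-UAS-bla HEK293T cells, 16 hr compound treatment with 1nM 17-beta-estradiol agonist at 37C, 5% CO2.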

For test [16], the target named is Estrogen receptor (Homo sapiens) (UniProt P03372). Put plainly: qHTS assay to identify small molecule agonists of the estrogen receptor alpha (ER-alpha) signaling pathway in the presence of an antagonist (AID 1259383; calls by dose curve; note: top concentration of the series differs between compounds; nearly all actives have a fitted effect of over 15% in size). The gist of the method:
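Luminescent ERE-luciferase reporter, VM7Luc4E2 cells (endogenous ER-alpha); 10.0nM ICI-182,780 final; 15-point compound titration; 22hr at 37C; ONE-Glo, 30min RT.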

Test [17] has as its target Thyrotropin-releasing hormone receptor (Homo sapiens) (UniProt P34981). The test can be described thus: qHTS assay to identify small molecule antagonists of the thyrotropin-releasing hormone receptor (TRHR) signaling pathway (AID 1346877; active = well fitted inhibition curve with a large enough effect in the repeat runs, not every such curve was filed as active; note: series mostly up to about 51 µM). The gist of the method:
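Calcium signal in dye-loaded TRHR/HEK293 cells; compounds added 5 min before TRH (1 nM final); fluorescence monitored 3 min at 1 s steps.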

Sequence of Thyrotropin receptor (Homo sapiens) (P16473 whole entry, looked up): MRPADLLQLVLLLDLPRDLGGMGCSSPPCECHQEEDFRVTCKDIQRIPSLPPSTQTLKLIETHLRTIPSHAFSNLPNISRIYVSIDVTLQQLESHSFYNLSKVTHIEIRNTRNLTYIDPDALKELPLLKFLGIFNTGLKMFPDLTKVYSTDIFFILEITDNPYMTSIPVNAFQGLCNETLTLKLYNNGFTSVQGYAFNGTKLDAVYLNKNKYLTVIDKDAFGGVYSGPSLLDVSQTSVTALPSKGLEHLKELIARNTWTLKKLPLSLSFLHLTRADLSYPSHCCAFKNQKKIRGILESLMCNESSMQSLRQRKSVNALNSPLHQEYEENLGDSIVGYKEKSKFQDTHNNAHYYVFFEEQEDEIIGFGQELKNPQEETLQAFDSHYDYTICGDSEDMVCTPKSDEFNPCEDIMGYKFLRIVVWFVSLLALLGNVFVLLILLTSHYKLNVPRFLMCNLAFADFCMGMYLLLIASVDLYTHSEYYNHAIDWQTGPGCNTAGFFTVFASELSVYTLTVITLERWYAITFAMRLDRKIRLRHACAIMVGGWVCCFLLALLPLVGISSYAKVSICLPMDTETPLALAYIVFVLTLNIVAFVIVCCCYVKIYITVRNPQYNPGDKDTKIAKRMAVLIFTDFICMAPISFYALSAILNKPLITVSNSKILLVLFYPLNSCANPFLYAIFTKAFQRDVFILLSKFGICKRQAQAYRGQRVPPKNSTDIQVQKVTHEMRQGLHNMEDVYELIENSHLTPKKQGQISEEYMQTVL
Sequence of Estrogen receptor (Homo sapiens) (P03372 whole entry, looked up): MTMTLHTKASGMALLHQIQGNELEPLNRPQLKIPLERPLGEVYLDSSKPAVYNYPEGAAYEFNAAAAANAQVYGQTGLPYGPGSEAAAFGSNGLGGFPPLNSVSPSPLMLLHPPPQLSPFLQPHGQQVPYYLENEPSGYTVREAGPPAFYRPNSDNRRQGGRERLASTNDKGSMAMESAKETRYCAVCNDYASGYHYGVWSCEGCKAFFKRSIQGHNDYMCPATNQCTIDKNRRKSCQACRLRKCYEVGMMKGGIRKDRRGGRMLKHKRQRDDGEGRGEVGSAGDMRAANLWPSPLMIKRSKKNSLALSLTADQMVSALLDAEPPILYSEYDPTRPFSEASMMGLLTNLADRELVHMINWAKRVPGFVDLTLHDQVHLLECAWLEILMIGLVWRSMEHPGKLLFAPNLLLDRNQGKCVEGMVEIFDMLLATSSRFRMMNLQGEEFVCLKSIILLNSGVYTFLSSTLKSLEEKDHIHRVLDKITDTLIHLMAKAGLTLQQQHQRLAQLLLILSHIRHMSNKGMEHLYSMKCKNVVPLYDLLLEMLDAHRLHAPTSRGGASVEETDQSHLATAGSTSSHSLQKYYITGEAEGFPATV
Sequence of Thyrotropin-releasing hormone receptor (Homo sapiens) (P34981 whole entry, looked up): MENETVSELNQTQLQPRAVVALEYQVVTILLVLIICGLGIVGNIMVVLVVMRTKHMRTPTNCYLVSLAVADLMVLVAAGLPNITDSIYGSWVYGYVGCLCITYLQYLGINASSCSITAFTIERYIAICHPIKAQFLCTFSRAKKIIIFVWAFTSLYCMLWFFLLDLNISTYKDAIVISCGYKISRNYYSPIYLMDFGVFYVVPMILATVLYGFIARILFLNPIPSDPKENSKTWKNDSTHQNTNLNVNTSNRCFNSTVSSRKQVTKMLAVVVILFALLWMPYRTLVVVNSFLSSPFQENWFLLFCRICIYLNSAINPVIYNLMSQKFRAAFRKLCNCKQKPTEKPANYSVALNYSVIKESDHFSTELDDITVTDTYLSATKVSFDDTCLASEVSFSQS
Sequence of Progesterone receptor (Homo sapiens) (P06401 whole entry, looked up): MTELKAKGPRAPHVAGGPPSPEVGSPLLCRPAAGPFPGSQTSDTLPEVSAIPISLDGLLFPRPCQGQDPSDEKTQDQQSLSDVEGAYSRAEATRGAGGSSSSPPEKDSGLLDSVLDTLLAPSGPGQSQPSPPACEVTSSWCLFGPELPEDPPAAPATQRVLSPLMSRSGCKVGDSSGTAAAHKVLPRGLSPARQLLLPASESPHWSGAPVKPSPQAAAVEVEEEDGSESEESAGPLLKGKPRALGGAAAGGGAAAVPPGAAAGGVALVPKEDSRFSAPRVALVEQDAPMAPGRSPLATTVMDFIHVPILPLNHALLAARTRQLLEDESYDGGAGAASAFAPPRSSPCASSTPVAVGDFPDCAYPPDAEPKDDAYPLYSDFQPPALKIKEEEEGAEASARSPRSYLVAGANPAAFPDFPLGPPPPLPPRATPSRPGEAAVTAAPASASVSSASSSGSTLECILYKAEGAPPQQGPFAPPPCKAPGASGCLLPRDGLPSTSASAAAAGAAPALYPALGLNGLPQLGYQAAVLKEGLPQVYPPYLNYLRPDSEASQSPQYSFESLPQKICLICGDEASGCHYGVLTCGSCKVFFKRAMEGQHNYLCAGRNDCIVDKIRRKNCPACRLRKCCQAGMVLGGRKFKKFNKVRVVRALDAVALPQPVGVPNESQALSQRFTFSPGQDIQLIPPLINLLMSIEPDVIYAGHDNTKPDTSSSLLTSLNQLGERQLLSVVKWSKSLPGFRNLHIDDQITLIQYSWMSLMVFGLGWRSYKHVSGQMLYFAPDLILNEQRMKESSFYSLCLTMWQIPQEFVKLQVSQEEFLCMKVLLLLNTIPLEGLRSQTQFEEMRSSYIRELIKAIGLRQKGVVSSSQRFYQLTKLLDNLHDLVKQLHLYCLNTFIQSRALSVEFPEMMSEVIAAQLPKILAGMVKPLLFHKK

`CC[N+](C)(CC)CCOC(=O)C1c2ccccc2Oc2ccccc21`: the Potency entry in [1], in test [2], in test [3], in test [6], in test [7] and in test [8] was “inactive” in each case. The Potency result in test [9], in [10] and in [14] was “inactive” in each case. For the same compound, the outcome in test [4], in [5], in test [11], in [12] and in [13] was inactive.

As for `CCC1C(=O)OCC1Cc1cncn1C` (stereo unspecified), the Potency result in test [1], in [2], in test [3], in test [6], in test [7] and in [8] was “inactive” in each case. Besides, the Potency entry in test [9] and in test [14] was “inactive” throughout. In addition, the outcome in [15], in test [16], in test [4], in test [5], in [11] and in test [12] was inactive. For the same compound, the outcome in [13] and in test [17] was inactive.

As to `CCCCCCCCCCCCCCCCCCO`, the Potency result in test [1], in [2], in test [3], in [6], in [7] and in [8] was “inactive” throughout. Further, the Potency entry in [9], in test [10] and in [14] was “inactive” in each case. Besides, the outcome in [15], in [16], in test [5], in test [11], in [12] and in [13] was inactive. In addition, the compound was called inactive in test [17].

Consider `CN1[C@@H]2CC[C@H]1CC(OC(=O)C(O)c1ccccc1)C2` (stereo partly specified), for which the Potency entry in test [1], in test [2], in test [3], in test [6], in test [7] and in test [8] was “inactive” throughout. For the same compound, the Potency entry in [9], in [10] and in test [14] was “inactive” throughout. The outcome in test [16], in test [4], in [5], in test [11], in [12] and in test [13] was inactive. The result in test [17] was inactive.

`COc1cc2c(cc1OC)-c1cc3ccc(OC)c(OC)c3c[n+]1CC2`: the Potency entry in [1], in test [3], in [8], in test [10] and in test [14] was “inactive” throughout. Further, the Potency is 49 µM (active) in test [2] and 61.7 µM (active) in test [6]. Moreover, the call in [15], in [11], in test [12] and in test [17] was inactive.

Consider `COc1cc(C(=O)NCc2ccc(OCCN(C)C)cc2)cc(OC)c1OC`, for which the Potency entry in [1], in test [2], in test [3], in [6], in test [7] and in test [8] was “inactive” each time. The Potency result in test [9], in [10] and in test [14] was “inactive” throughout. Also, the result in test [16], in [5], in test [11], in test [12] and in [13] was inactive.

As for `Cc1ccnc(NS(=O)(=O)c2ccc(N)cc2)n1`, the Potency entry in test [1], in test [2], in test [3], in test [6], in [8] and in test [9] was “inactive” each time. For the same compound, the Potency result in test [10] was “inactive”. Moreover, the call in [15], in test [16], in test [4], in test [5], in test [11] and in test [12] was inactive. Also, the compound was classed as inactive in test [13].
